# Source: PubChem BioAssay AID1259318 (Sanford-Burnham Center for Chemical Genomics, 2017)
# Among all 370,000 compounds or so, about 3,000 (0.81%) were called active. The sample as a whole holds a higher share of actives than the screen did. Unmarked numbers belong to inactive results.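 The calls were made as follows: active = activity above about 14% (limit read from the data; passing the limit was not always enough); inactive = the rest.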
# Target: Nuclear receptor subfamily 1 group D member 1 (Homo sapiens) (UniProt P20393)
# Sequence (P20393 whole entry, looked up): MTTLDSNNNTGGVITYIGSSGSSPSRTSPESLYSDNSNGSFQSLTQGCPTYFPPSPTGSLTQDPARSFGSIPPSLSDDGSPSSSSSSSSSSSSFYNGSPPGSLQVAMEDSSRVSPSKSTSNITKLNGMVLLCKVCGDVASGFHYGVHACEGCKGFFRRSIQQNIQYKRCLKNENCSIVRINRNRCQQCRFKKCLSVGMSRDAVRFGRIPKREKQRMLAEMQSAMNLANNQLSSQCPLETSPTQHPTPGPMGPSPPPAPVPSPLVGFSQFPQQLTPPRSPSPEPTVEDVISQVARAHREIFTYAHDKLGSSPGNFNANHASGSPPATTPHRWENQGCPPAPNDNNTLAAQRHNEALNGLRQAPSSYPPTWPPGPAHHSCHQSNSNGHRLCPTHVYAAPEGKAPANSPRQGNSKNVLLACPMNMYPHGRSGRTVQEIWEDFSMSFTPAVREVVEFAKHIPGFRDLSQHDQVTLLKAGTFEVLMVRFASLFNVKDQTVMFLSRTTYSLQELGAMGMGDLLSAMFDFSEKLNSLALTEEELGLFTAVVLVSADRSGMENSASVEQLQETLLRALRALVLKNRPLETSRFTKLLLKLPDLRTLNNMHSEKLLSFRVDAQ
# Test: Rev-erbα–DNA interaction modulation – biochemical, FITC-DNA, fluorescence polarization, uHTS, primary screen (AID 1259318);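 also: 0% = DMSO wells with 35 nM protein and 100% = DMSO wells with 750 nM protein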
# Conditions: Rev-erbα–FITC-DNA binding, 90 min, at 10 µM, active compounds read high
row,Compound,activity
1,CC1CCCC(C)N1C(=O)COC(=O)COc1ccccc1C#N (centres undefined),8.28%
2,COc1ccc(CCNC(=O)CSc2nnc(-c3cccc(F)c3)o2)cc1OC,6.95%
3,COc1ccc(C(=O)CSc2nnnn2C)c(OC)c1,1.25%
4,Cn1c(-c2sccc2OCc2cccc(C(F)(F)F)c2)n[nH]c1=S,-0.5%
5,O=C(COC(=O)c1cccc(Cl)c1Cl)NC1CCCCCC1,-4.74%
6,O=C(Nc1cccc(-n2cnnn2)c1)c1cccnc1,1.66%
7,COC(=O)/C(=C1\Oc2ccc(C(C)(C)C)cc2S1)C(F)(F)F,2.88%
8,O=C(COc1ccccc1O)NC1CCCC1,2.25%
9,CCN(CC)c1ccc(NC(=O)CN2CCN(c3ccccn3)CC2)cc1,-0.51%
10,CCc1c(C)nc2c(-c3ccccc3)c(C)nn2c1Nc1ccc(NC(C)=O)cc1,-3.83%
11,Cc1ccc(S(=O)(=O)c2c[nH]c3ccc(C)cc3c2=O)cc1,4.77%
12,O=C(CN1CCC(NC(=O)C2CC2)CC1)Nc1ccccc1[N+](=O)[O-],-2.64%
13,CC(C)NC(=O)COCc1cc(-c2ccc3c(c2)OCO3)on1,3.84%
14,CC(C(=O)O)c1ccc(C2CCCCC2)c2ccccc12 (centres undefined),-0.34%
15,NC(=O)C1CCN(Cc2nc3c(Br)cc(Br)cc3c(=O)[nH]2)CC1,-0.27%
16,O=C1c2ccccc2C(Nc2ccc3c(c2)OCCO3)N1Cc1ccco1 (centres undefined),-1.18%
17,Cc1cc(C#N)c(SCC(N)=O)nc1-c1ccc(F)cc1,-0.55%
18,Cc1nc2nc(SCC(=O)Nc3cccc(F)c3)[nH]c2cc1Br,43.6% (active)
19,COc1ccc(CNC(=O)c2nnn(CC(=O)Nc3cc(C)cc(C)c3)c2N)cc1,33.3% (active)
20,COCCNc1nc(-c2ccccc2)nc2c1oc1ccccc12,7.87%
21,CC(Sc1ccccc1F)C(=O)Nc1cccc(S(=O)(=O)N2CCOCC2)c1 (centres undefined),-3.07%
22,COc1ccc(CCC(C)N2CCc3ccccc3C2)cc1 (centres undefined),1.36%
23,CCC1(C)CC(=O)NC1=O (centres undefined),-6.13%

row,Compound,activity
1,O=C(Nn1c(SCc2ccc([N+](=O)[O-])cc2)nc2ccccc2c1=O)c1ccc(F)cc1,0.27%
2,S=c1nccc(-c2cc(Cl)sc2Cl)[nH]1,20.9% (active)
3,CC(C)C(C)NC(=O)COc1nc2ccccc2nc1N(C)C1CCCCC1 (centres undefined),62.5% (active)
4,CCOC(=O)c1ccc(NC(=O)c2c(N)n(C)c(=O)[nH]c2=O)cc1,2.83%
5,CC(O)COc1ccccc1 (centres undefined),-2.15%
6,COc1ccc(CNS(=O)(=O)c2cc(Br)ccc2Br)cc1,6.25%
7,CC(C)Cn1c(CN(Cc2ccccc2)Cc2ccccc2)nc2c1c(=O)n(C)c(=O)n2C,42.6% (active)
8,O=C1Cc2ccccc2Sc2ccc(Cl)cc21,15.6% (active)
9,Cc1ccc(C2=Nc3c(ccc4ccccc34)C(c3ccncc3)=NN2)cc1,3.5%
10,CN1C(=O)c2ccc(C(=O)Nc3ccc(Br)cn3)cc2C1=O,73.7% (active)
11,COCCn1c(=NC(=O)c2ccccc2[N+](=O)[O-])sc2cc(S(C)(=O)=O)ccc21,3.08%
12,Cc1ccc2c(C)c(C(=O)N3CCC(N4CCC(C(=O)NC5CC5)CC4)CC3)oc2c1,5.47%
13,COc1ccc(S(=O)(=O)N2CCSCC2)cc1,-4.2%
14,CN(C)S(=O)(=O)c1ccc(NC(=O)COC(=O)c2n[nH]c3ccccc23)cc1,1.34%
15,Cc1[nH]c2ccccc2c1C(=O)c1cc([C@H](NC(=O)OC(C)(C)C)C(C)C)sc1N,8.9%
16,CCC[C@H]1C(=O)CC[C@@]23CCCN2C(=O)CCC[C@@H]13,-1.54%
17,Cc1ccc2nc(C)c3c(c2c1)N(c1ccccc1)CC3,8.49%
18,CCOc1ccc(NC(=O)CSc2ncnc3c2sc2ccccc23)cc1,298% (active)
19,CSc1ncnc2c1ncn2CC(=O)C1CCC2C3CCC4=CC(=O)CCC4(C)C3CCC12C (centres undefined),-3.58%
20,COC(=O)c1cnc(Nc2cc(C)ccc2OC)c2ccccc12,-1.59%
21,C=C(C)C1CC=C(C)/C(=N\NC(=O)CNc2ccccc2OC)C1 (centres undefined),28.5% (active)
22,Nc1cccc(OCCCCCOc2cccc(N)c2)c1,5%
23,CC1=C(/C=C/C(C)=C/C=C/C(C)=C/C=C/C=C(C)/C=C/C=C(C)/C=C/C2=C(C)CCCC2(C)C)C(C)(C)CCC1,-1.26%

row,Compound,activity
1,Cc1nc(N2CCN(c3ccccn3)CC2)c2c(C)c(C(=O)Nc3ccc(F)c(Cl)c3)sc2n1,32% (active)
2,COc1ccc(CN2[C@@H](CC(=O)O)c3cc(F)ccc3S2(=O)=O)cc1,1.62%
3,COc1ccc(-c2nnc(SCC(=O)c3ccc4c(c3)OCCO4)o2)cc1,39.7% (active)
4,Cc1ccc(-n2nc3cc(C)c(NC(=O)c4cccnc4)cc3n2)cc1,36.7% (active)
5,CCOc1ccc(NC(=O)CSc2nncn2C)cc1,3.05%
6,CCOC(=O)CSc1nc2ccc(C)cc2n2cnnc12,1.03%
7,C=CCNC(=O)CC12CC3CC(C1)CC(CC(=O)NCC=C)(C3)C2,27.5% (active)
8,Cc1cccc(C(=O)Nc2ccccc2C(=O)NCc2cccnc2)c1,0.06%
9,C/C(Cn1nnc2ccccc21)=N\OC(=O)c1cc(F)c(F)cc1Cl,2.02%
10,CCc1cccc(NC(=S)N(CCN(C)C)C2CCN(C(C)C)CC2)c1,-2.21%
11,COc1ccc(S(=O)(=O)N2CCCCC2)cc1NC(=O)COc1ccccc1,1.75%
12,COC(=O)C(C)Sc1ccc2nnc(-c3cccc(F)c3)n2n1 (centres undefined),1.26%
13,COCCCNC(=O)C1CCC(CNS(=O)(=O)c2ccc(OC)cc2)CC1 (centres undefined),-5.72%
14,COc1cccc(N2CCN(CC(=O)Nc3ccnn3C3CCCC3)CC2)c1,5.07%
15,CS(=O)(=O)c1ccc(-c2nnn(CC(=O)Nc3ccc4c(c3)OCCO4)n2)cc1,6.46%
16,Cc1cc2cc3c(cc2nc1SCC(=O)Nc1c(C)cccc1C)CCC3,63.4% (active)
17,C=CCn1c(CCNC(=O)c2cccs2)n[nH]c1=S,-1.01%
18,CN(Cc1nc(-c2cnccn2)no1)Cc1n[nH]c2c1CCCCC2,-2.14%
19,CC(=O)N1CCCN(C2=Nc3ccccc3Sc3ccccc32)CC1,-0.32%
20,O=C(O)C1=CCCN(CCON=C(c2ccccc2)c2ccccc2)C1,-6.65%
21,CCCOc1ccc(Oc2c(Cl)cnn(Cc3cccc4ccccc34)c2=O)cc1,-0.89%
22,NC(=O)CCCC1=NS(=O)(=O)c2ccccc2N1,-0.09%
23,CCSc1nnc(SCC(=O)NNC(=O)c2ccccc2F)s1,-6.25%

row,Compound,activity
1,CCCCC(=O)N[C@@H]1CC[C@@]23CCCN2C(=O)CCC[C@H]3[C@H]1C,1.41%
2,Cc1cccc(NC(=O)CSc2nc3c(c(=O)[nH]2)CCC3)c1C,-4.62%
3,Cn1nccc1NS(=O)(=O)c1ccc(F)cc1,3.3%
4,Cc1nonc1NC(=O)CSc1nc2ccccc2cc1C#N,39.8% (active)
5,CN1C(=O)c2ccc(NC(=O)c3c(F)c(F)c(F)c(F)c3F)cc2C1=O,-2.78%
6,CCCC1O[C@@H]2CC3C4CCC5=CC(=O)C=CC5(C)C4[C@@H](O)CC3(C)[C@]2(C(=O)CO)O1 (some centres undefined),3.39%
7,CCOC(=O)c1nnn2c1nc(N1CCN(c3ccccc3)CC1)c1ccccc12,-1.6%
8,O=C(c1cccc(C(F)(F)F)c1)N1CC[C@H]2[C@H](CCCN2Cc2cc(F)cc(F)c2)C1,0.92%
9,CCn1c(SCC(C)=O)nc2sc3c(c2c1=O)CCCC3,-1.07%
10,CC(NC(=S)Nc1ccccc1)C(c1cccs1)N1CCOCC1 (centres undefined),4.26%
11,CN1/C(=c2/s/c(=C3/C(=O)N(c4ccccc4)NC3=Nc3ccccc3)n(C)c2=O)C(C)(C)c2ccccc21,42.5% (active)
12,COc1ccc(CSc2nnc(-c3cccc(C)c3)n2C)cc1,9.69%
13,CC(C)(C)N1CC(c2nc3ccccc3n2Cc2ccc(F)cc2)CC1=O (centres undefined),-4.96%
14,COc1ccc(-c2nnc3n2CCCCC3)cc1,-6.25%
15,CC1(C)Cc2nc3sc4c(SCC(=O)NC(c5ccccc5)c5ccccc5)ncnc4c3cc2CO1,199% (active)
16,CCCCNC(=O)CSc1nc2n[nH]c(C)c2c(=N)n1-c1cccc(Cl)c1C,23.1% (active)
17,Cc1cc(Br)cn2c(Cc3ccccc3C(F)(F)F)c(-c3ccc(Cl)cc3)nc12,24.8% (active)
18,COc1ccc(CNC(=O)C2CCN(C(=O)c3ccccc3)CC2)cc1,1.27%
19,COC(=O)c1ccc(OCC(O)CN(CCO)CC(O)Cn2ccc3ccccc32)cc1 (centres undefined),4.36%
20,CCOc1nc(-c2ccc(OC)cc2)ccc1-c1noc(-c2cc(OC)c(OC)c(OC)c2)n1,26.3% (active)
